Data reported in PubChem BioAssay (NCATS).
Inconclusive results are not listed. Active and inactive are the calls of the source. Unless noted, calls come from the whole dose curve; as a rule, active = well fitted curve in the direction sought with a large enough effect; inconclusive = small, poorly fitted or top-dose-only effect, or another doubt; inactive = no such curve, though single readings can be large; an effect the other way counts as inactive or inconclusive.

Experiments:
[1] = target: Cytochrome P450 3A4 (Homo sapiens) (UniProt P08684); experiment: qHTS Assay for Activators of Cytochrome P450 3A4 (AID 885); note: nearly all actives have a fitted effect of over 65% in size
Sequence of Cytochrome P450 3A4 (Homo sapiens) (P08684 whole entry, looked up): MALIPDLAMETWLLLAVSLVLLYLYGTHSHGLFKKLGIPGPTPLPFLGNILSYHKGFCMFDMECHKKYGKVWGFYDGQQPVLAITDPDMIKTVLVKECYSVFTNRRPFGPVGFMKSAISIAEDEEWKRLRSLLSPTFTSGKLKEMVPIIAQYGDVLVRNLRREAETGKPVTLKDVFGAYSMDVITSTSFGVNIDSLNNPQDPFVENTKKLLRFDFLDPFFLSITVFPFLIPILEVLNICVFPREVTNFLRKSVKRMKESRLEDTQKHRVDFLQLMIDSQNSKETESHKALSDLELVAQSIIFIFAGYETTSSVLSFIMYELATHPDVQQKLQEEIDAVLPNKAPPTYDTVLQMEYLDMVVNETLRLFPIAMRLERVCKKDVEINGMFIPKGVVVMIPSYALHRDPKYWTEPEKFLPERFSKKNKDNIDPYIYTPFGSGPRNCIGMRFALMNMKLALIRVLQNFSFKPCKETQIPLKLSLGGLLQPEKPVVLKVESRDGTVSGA
How it was run: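 Activators are scored by enhanced luminescence from CYP3A4 conversion of luciferin-PPXE (25uM, equal to KM) to luciferin, after 60 min at RT with an NADPH-regenerating system.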

[2] = Confirmation and Secondary Assay for Modulators of Hemoglobin Beta Chain Splicing at IVS2 654 locus (AID 910);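 note: per-well total GFP intensity by laser scanning cytometry after 2-day treatment; % of control where 0% means no effect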
How it was run: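 HeLa cells stably carrying EGFP interrupted by mutant beta-globin IVS2-654 intron (CMV-driven) were treated with compound for 2 days at 37C; corrected splicing was scored as total peak GFP intensity per well (488 nm excitation, 500-520 nm emission).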

[3] = Confirmation and Secondary Assay for Modulators of Hemoglobin Beta Chain Splicing at IVS2 705 locus (AID 930);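 note: HeLa cells stably expressing the EGFP-705 splicing reporter; % of control where 0% means no effect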
How it was run: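 Restored EGFP fluorescence after 2-day compound exposure reports splicing correction in IVS2-705 EGFP reporter HeLa cells; positive control was 500 nM splice-blocking PNA oligo. Signal measured as well total peak GFP intensity (488 nm excitation).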

[4] = qHTS Assay for Lipid Storage Modulators (AID 1519; calls by dose curve); conditions: Drosophila S3 cells, BODIPY lipid droplet/cell ratio, laser cytometry, cells loaded with oleic acid
How it was run: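 Cells seeded at 5,000 per well were treated with compounds over a concentration series and loaded with oleic acid (400 uM, as added). Lipid droplet fluorescence (488 nm excitation, 500-530 nm channel) was read by laser-scanning cytometry and normalized to 20 uM Triacsin C.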

[5] = target: Ubiquitin carboxyl-terminal hydrolase 1 (Homo sapiens) (UniProt O94782); experiment: Inhibitors of USP1/UAF1: Pilot qHTS (AID 504865);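 note: rhodamine fluorescence freed from ubiquitin-rhodamine substrate followed over time; top concentration of the series differs between compounds; % is set by controls: 0 for no effect and ±100 for the full control effect; nearly all actives have a fitted effect of over 35% in size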
Sequence of Ubiquitin carboxyl-terminal hydrolase 1 (Homo sapiens) (O94782 whole entry, looked up): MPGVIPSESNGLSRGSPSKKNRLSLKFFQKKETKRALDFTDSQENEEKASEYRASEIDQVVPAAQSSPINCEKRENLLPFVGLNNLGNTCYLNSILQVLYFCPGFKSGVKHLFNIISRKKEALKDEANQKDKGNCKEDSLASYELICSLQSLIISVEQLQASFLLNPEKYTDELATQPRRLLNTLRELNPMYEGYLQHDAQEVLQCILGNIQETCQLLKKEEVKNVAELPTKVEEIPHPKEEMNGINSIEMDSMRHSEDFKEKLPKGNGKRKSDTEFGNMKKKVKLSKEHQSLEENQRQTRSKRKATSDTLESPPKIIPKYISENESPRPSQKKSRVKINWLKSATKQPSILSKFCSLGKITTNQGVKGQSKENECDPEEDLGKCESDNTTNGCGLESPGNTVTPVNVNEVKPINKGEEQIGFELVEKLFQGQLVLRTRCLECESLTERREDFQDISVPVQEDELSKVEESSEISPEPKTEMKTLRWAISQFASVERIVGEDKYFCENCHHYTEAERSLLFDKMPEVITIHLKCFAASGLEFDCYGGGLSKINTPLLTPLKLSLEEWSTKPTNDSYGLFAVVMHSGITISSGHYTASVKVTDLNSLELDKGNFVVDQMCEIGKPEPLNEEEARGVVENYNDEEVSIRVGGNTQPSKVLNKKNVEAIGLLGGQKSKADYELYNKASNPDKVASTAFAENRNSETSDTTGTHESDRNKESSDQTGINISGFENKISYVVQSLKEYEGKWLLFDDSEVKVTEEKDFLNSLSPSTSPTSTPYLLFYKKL
How it was run: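 Kinetic fluorescence assay: 1nM USP1/UAF1, 15 min compound preincubation, then 150nM Ub-Rho; 480/540 nm.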

[6] = qHTS for Inhibitors of the Functional Ribonucleoprotein Complex (vRNP) of Lassa (LASV) Arenavirus: LASV Primary Screen - GLuc reporter signal (AID 1347082; calls by dose curve; tested in HEK293 reporter line; note: % is set by controls: 0 for no effect and ±100 for the full control effect; nearly all actives have a fitted effect of over 60% in size)
[7] = qHTS for Inhibitors of the Functional Ribonucleoprotein Complex (vRNP) of Lassa (LASV) Arenavirus: Viability assay - alamar blue signal for LASV Primary Screen (AID 1347083; calls by dose curve; tested in HEK293 reporter line; note: % is set by controls: 0 for no effect and ±100 for the full control effect; nearly all actives have a fitted effect of over 80% in size)
[8] = qHTS for Inhibitors of the Functional Ribonucleoprotein Complex (vRNP) of Lymphocytic Choriomeningitis Arenaviruses (LCMV): Viability assay - alamar blue signal for LCMV Primary Screen (AID 1347085; calls by dose curve; tested in HEK293 reporter line; note: % is set by controls: 0 for no effect and ±100 for the full control effect; nearly all actives have a fitted effect of over 80% in size)
[9] = target: Nucleoprotein (Lymphocytic choriomeningitis virus (strain Armstrong)) (UniProt P09992); experiment: qHTS for Inhibitors of the Functional Ribonucleoprotein Complex (vRNP) of Lymphocytic Choriomeningitis Arenaviruses (LCMV): LCMV Primary Screen - GLuc reporter signal (AID 1347086; calls by dose curve; note: % is set by controls: 0 for no effect and ±100 for the full control effect; nearly all actives have a fitted effect of over 70% in size)
Sequence of Nucleoprotein (Lymphocytic choriomeningitis virus (strain Armstrong)) (P09992 whole entry, looked up): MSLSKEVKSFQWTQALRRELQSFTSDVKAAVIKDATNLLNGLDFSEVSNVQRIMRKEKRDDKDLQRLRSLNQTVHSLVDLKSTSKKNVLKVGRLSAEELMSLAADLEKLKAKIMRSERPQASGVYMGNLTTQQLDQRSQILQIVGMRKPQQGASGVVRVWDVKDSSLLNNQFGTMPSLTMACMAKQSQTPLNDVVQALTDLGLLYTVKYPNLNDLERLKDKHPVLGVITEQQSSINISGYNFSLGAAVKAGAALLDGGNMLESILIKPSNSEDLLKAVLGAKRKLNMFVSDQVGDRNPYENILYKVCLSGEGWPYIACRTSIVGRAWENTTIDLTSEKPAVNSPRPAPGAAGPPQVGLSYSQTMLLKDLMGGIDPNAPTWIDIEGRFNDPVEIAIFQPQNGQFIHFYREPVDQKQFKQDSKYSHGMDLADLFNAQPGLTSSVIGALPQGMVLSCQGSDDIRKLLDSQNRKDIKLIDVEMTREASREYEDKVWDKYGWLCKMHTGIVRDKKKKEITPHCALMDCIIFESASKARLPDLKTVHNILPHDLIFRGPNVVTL

[10] = qHTS profiling of the MIPE4 collection as inhibitors of Plasmodium falciparum (3D7) proliferation (AID 743344; call rule not given here;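 note: scaled between DMSO vehicle wells and 0.29 µM artemisinin as full inhibition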); conditions: P. falciparum 3D7 in erythrocytes, SYBR Green DNA fluorescence, 72 h; at 28.5 µM (top of the series) unless noted
How it was run: (§1)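 Parasite DNA was quantified by SYBR Green I fluorescence (ex 485, em 535 nm) after overnight lysis in saponin/Triton buffer at room temperature. Cultures at 0.3% parasitemia and 2.5% hematocrit were first exposed to compound for 72 h at 37 C; signals were normalised to artemisinin (0.29 uM) and vehicle wells.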

[11] = qHTS profiling of the MIPE4 collection as inhibitors of Plasmodium falciparum (DD2) proliferation (Rep 2) (AID 743346; call rule not given here); conditions: P. falciparum Dd2 in erythrocytes, SYBR Green DNA, 72 h; at 28.5 µM (top of the series) unless noted
How it was run: as §1

[12] = qHTS profiling of the MIPE4 collection as inhibitors of Plasmodium falciparum (HB3) proliferation (AID 743347; call rule not given here;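 note: plate controls were DMSO vehicle wells for no effect and artemisinin wells for full effect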); conditions: P. falciparum HB3 in erythrocytes, SYBR Green DNA, 72 h; at 28.5 µM (top of the series) unless noted
How it was run: as §1

[13] = Confirmatory qHTS to identify inhibitors of SARS-CoV-2 cell entry (AID 1645844; calls by dose curve; note: potency is the fitted concentration of half-maximal effect; nearly all actives have a fitted effect of over 45% in size)
How it was run: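 Using stable human ACE2 Expi293F cells, compounds preincubated 1 hr before spike pseudoparticle infection; luciferase signal after 48 hr at 37C, 5% CO2, normalised to spike PP and no-fusion-protein PP wells.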

[14] = Cytotoxicity counterscreen for inhibitors of SARS-CoV-2 cell entry (AID 1645845; calls by dose curve; note: % is set by controls: 0 for no effect and ±100 for the full control effect; nearly all actives have a fitted effect of over 50% in size)
How it was run: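 After a 15 min room-temperature ATPLite 1step step, luminescence reflected ATP remaining in HEK293-ACE2 cells exposed to compound for 1 h plus 48 h at 37 C, with percent activity set by cell and no-cell controls.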

[15] = Primary qHTS to identify inhibitors of SARS-CoV-2 cell entry (AID 1645846; calls by dose curve; note: nearly all actives have a fitted effect of over 45% in size); conditions: activity change, negative = inhibition: at 57.1 µM (top of the series) unless noted
How it was run: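 Data are normalized to wells receiving SARS-CoV-2-S pseudoparticles and those given bald particles. Entry signal was luciferase luminescence in stable hACE2 Expi293F cells, 48 hr post-infection, after 1 hr compound pretreatment.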

[16] = VSVG counterscreen qHTS to identify inhibitors of SARS-CoV-2 cell entry (AID 1645847; calls by dose curve; note: potency is the fitted concentration of half-maximal effect; nearly all actives have a fitted effect of over 65% in size)
How it was run: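 Counterscreen using VSV-G (not spike) pseudotyped MLV particles on ACE2-expressing Expi293F cells after 1 h compound preincubation; infection ran 48 h at 37 °C. Data normalized to VSV-G PP and bald-PP wells.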

[17] = AP1 Signaling Pathway (AID 357; active = well fitted curve in either direction with a large enough effect, not every such curve was filed as active;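 note: ME-180 reporter cells stimulated with EGF at its EC50 level; % is set by controls: 0 for no effect and ±100 for the full control effect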)
How it was run: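 Beta-lactamase reporter under AP-1 response element, ME-180 background. Stimulus: EC50 EGF. Compound exposure 5 h, 37 °C. Detection: CCF4, 2.5 h RT, 460/530 nm. Values: AC50 from titration.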

[18] = target: Cytochrome P450 1A2 (Homo sapiens) (UniProt P05177); experiment: p450-cyp1a2 (AID 410; calls by dose curve; note: potency is the fitted concentration of half-maximal effect)
Sequence of Cytochrome P450 1A2 (Homo sapiens) (P05177 whole entry, looked up): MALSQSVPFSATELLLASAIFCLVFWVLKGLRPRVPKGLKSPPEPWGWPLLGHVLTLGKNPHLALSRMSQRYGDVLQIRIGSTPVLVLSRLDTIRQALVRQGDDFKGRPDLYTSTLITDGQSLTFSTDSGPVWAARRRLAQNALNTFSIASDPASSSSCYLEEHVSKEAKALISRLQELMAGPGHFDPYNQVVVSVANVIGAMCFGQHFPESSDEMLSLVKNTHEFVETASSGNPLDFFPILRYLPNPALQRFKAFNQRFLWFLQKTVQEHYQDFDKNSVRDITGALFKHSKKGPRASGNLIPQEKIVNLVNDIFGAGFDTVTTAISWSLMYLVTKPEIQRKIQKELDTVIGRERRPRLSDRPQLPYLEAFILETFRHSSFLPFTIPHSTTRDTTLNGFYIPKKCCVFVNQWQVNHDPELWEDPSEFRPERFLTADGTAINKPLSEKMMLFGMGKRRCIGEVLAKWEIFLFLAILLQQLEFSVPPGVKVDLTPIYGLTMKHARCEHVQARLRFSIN
How it was run: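 O-Demethylation of luciferin 6' methyl ether by human CYP1A2 is monitored as luciferase luminescence. Substrate sits at Km (100uM); enzyme is 20nM. Values are scaled to 57 uM furafylline as maximal inhibition.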

[19] = Stat Signaling Pathway (AID 446; active = well fitted curve in either direction with a large enough effect, not every such curve was filed as active;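 note: ME-180 cervical cancer cells given 40 pM IL-6 alongside compound; SIE-controlled beta-lactamase reporter measured as 460/530 nm FRET emission ratio; % is set by controls: 0 for no effect and ±100 for the full control effect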)
How it was run: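 Emission at 460 and 530 nm (excitation 405 nm) reports SIE-controlled beta-lactamase in ME-180 cells. Cells received compound with 40 pM IL-6 for 5 hrs at 37 C; data scaled between 300 pM IL-6 and 125 nM JAK-inhibitor controls.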

[20] = target: Glucocorticoid receptor (Homo sapiens) (UniProt P04150); experiment: GR-GFP Redistribution (AID 450;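 active = compounds whose dose series gives a full or clear partial fitted curve of increased nuclear translocation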; note: potency is the fitted concentration of half-maximal effect); conditions: U2OS GR-GFP nuclear translocation, laser cytometry, 2 h
Sequence of Glucocorticoid receptor (Homo sapiens) (P04150 whole entry, looked up, the tested form may be a part): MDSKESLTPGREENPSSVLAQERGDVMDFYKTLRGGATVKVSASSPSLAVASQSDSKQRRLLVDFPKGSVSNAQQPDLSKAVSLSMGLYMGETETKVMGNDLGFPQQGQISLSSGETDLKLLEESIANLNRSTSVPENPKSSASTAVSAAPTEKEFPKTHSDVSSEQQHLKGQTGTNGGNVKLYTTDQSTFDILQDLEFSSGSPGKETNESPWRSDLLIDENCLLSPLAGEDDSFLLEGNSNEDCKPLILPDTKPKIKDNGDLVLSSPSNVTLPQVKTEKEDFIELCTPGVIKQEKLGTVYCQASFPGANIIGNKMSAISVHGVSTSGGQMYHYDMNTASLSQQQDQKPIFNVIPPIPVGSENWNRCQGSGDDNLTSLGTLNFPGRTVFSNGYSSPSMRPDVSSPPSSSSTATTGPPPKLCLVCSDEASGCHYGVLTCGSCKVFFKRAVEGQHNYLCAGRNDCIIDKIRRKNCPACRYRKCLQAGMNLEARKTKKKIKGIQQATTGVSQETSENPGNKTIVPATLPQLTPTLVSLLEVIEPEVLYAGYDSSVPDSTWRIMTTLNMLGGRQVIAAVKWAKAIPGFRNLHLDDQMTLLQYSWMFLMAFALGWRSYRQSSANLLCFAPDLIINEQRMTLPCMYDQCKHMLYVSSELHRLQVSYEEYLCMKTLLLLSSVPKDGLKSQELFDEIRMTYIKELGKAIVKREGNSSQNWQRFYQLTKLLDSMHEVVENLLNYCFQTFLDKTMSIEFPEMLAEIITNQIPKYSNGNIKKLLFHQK

[21] = target: Glucocorticoid receptor (Homo sapiens) (UniProt P04150); experiment: GR-EFC Redistribution (AID 451; calls by dose curve; note: potency is the fitted concentration of half-maximal effect); conditions: CHO-K1 GR-EFC translocation, beta-gal luminescence, 2 h
How it was run: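 CHO-K1 cells stably expressing nuclear-localized β-gal enzyme acceptor and GR fused C-terminally to the enzyme donor fragment; ligand-driven nuclear translocation restores β-gal by complementation. Compounds titrated up to 46 uM final, 2 h at 37 °C; luminescence read.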

[22] = target: Mitogen-activated protein kinase 10 (Mus musculus) (UniProt Q61831); experiment: JNK3 AlphaScreen Assay (AID 530; active = well fitted curve in either direction with a large enough effect, not every such curve was filed as active;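 note: kinase came from lysate of stimulated human HepG2 cells; signal reports phosphorylation of biotinylated GST-cJun 1-79 at Ser73 with 10 µM ATP; % is set by controls: 0 for no effect and ±100 for the full control effect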)
How it was run: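 Phosphorylation of biotinylated GST-cJun(1-79) at Ser73 is measured by AlphaScreen proximity luminescence. Enzyme is JNK3 in HepG2 lysates activated with interleukin-1beta and tumor necrosis factor alpha; ATP is 10 uM final.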

[23] = target: 3',5'-cyclic-AMP phosphodiesterase 4B (Homo sapiens) (UniProt Q07343); experiment: qHTS Assay for Inhibitors of PDE-IV (AID 607; active = well fitted activation curve with a large enough effect in the main read-out, with a control signal flat, not every such curve was filed as active; note: % of control where 0% means no effect)
Sequence of 3',5'-cyclic-AMP phosphodiesterase 4B (Homo sapiens) (Q07343 whole entry, looked up): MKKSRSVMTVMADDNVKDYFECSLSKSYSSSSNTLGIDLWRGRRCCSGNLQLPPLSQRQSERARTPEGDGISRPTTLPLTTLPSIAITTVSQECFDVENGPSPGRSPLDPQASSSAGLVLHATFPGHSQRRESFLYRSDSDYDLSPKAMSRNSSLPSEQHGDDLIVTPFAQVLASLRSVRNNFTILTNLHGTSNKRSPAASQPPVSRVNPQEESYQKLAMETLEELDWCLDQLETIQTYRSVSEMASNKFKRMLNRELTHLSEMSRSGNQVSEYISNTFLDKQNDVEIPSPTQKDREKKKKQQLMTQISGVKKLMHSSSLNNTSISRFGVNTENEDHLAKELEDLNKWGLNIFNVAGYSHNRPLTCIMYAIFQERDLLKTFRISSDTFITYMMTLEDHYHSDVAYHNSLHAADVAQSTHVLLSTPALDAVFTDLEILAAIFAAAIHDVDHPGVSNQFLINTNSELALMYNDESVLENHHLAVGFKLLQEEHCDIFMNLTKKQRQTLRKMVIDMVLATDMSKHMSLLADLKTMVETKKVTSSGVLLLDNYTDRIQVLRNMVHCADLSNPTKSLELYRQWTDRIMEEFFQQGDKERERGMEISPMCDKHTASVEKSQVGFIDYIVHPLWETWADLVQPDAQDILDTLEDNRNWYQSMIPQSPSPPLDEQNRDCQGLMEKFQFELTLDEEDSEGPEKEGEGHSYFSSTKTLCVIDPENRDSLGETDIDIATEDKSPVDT
How it was run: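 The readout is membrane depolarisation from a cAMP-sensing CNG channel, detected with a potential dye at ex 535/em 590. Cells were HEK293-derived (endogenous PDE-IV) at 1000 cells/well, titrated up to 22.9 uM final.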

[24] = target: Cytochrome P450 2C9 (Homo sapiens) (UniProt P11712); experiment: qHTS Assay for Inhibitors and Substrates of Cytochrome P450 2C9 (AID 883); note: % is set by controls: 0 for no effect and ±100 for the full control effect; nearly all actives have a fitted effect of over 60% in size
How it was run: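 A luminogenic readout tracked human CYP2C9 (10nM) converting deoxyluciferin (100uM, at KM) in 25mM KPO4 during 60 min at 37C with regenerated NADPH. Values normalized to 57uM sulphaphenazole as complete inhibition.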

[25] = target: Cytochrome P450 2D6 (Homo sapiens) (UniProt P10635); experiment: qHTS Assay for Inhibitors and Substrates of Cytochrome P450 2D6 (AID 891); note: potency is the fitted concentration of half-maximal effect; nearly all actives have a fitted effect of over 60% in size
Sequence of Cytochrome P450 2D6 (Homo sapiens) (P10635 whole entry, looked up): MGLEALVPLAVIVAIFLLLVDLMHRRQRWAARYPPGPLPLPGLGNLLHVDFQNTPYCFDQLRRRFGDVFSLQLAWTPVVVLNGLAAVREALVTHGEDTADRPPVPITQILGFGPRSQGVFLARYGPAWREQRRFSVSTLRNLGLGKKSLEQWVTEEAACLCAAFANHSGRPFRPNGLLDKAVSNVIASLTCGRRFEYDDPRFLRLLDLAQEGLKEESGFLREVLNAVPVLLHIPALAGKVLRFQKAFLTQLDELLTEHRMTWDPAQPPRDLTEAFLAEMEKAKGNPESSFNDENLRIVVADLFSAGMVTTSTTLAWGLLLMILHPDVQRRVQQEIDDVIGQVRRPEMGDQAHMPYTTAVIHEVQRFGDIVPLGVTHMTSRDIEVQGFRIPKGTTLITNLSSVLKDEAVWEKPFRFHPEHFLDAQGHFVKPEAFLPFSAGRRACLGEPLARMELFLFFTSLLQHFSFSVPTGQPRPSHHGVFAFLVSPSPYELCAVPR
How it was run: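 Luminescent read-out of luciferin formed by 5 nM human CYP2D6 demethylating 30 uM Luciferin-ME EGE (Km level) over 60 min at room temperature after NADPH regeneration addition. Data normalized to full inhibition by 1.43 uM quinidine.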

[26] = target: Cytochrome P450 2C19 (Homo sapiens) (UniProt P33261); experiment: qHTS Assay for Inhibitors and Substrates of Cytochrome P450 2C19 (AID 899); note: % is set by controls: 0 for no effect and ±100 for the full control effect; nearly all actives have a fitted effect of over 60% in size
Sequence of Cytochrome P450 2C19 (Homo sapiens) (P33261 whole entry, looked up): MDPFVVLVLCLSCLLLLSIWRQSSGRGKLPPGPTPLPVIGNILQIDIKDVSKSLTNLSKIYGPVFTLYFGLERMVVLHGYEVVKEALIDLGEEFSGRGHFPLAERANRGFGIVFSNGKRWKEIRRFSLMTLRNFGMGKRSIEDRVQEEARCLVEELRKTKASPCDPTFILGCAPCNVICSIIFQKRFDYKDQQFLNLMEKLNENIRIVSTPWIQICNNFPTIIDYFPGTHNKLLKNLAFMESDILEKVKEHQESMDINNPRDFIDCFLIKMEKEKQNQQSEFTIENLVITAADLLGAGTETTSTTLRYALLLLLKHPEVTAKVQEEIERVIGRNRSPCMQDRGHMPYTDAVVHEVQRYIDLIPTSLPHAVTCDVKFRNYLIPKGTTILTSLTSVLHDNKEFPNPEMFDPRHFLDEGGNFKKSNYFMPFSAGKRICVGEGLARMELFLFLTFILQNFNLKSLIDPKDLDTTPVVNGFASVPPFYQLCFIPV
How it was run: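 NADPH-dependent conversion of Luciferin-H EGE (10uM, at KM) by 5nM enzyme in 50mM KPO4, 60 min at 37C following 10 min compound preincubation. Stopped with luciferin detection buffer; luminescence read after 20 min.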

[27] = Primary qHTS for small molecule stabilizers of the endoplasmic reticulum resident proteome: Secreted ER Calcium Modulated Protein (SERCaMP) assay (AID 1508630); note: % is set by controls: 0 for no effect and ±100 for the full control effect
How it was run: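 The SH-SY5Y reporter protocol was run at 3 concentrations up to 38.3 uM (primary) or 11 concentrations (follow-up): 16 h compound, 100 nM thapsigargin for 4 h, then extracellular luciferase luminescence.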

[28] = target: Cytochrome P450 3A4 (Homo sapiens) (UniProt P08684); experiment: qHTS Assay for Inhibitors and Substrates of Cytochrome P450 3A4 (AID 884); note: potency is the fitted concentration of half-maximal effect; nearly all actives have a fitted effect of over 50% in size
How it was run: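 Luminescent readout of luciferin produced by CYP3A4 (20 nM) dealkylation of Luciferin-PPXE, 25 uM (its KM). NADPH-driven reaction ran 60 min at RT after 10 min compound preincubation; data scaled to 57 uM ketoconazole as 100% inhibition.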

[29] = target: DNA dC->dU-editing enzyme APOBEC-3G (Homo sapiens) (UniProt Q9HC16); experiment: qHTS for inhibitors of Vif-A3G interactions: Validation (AID 588379); note: 0% is about no effect
How it was run: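 Yellow fluorescence (Ex 488, Em 500-530) of Vif-coexpressing HeLa A3G-eYFP cells, scanned by Acumen cytometer, reports blocked A3G degradation. Cells plated at 700/well overnight at 37 deg C before compound addition, then a further overnight compound incubation at 37 deg C.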

[30] = Counterscreen qHTS for small molecule stabilizers of the endoplasmic reticulum resident proteome: GLuc-NoTag assay (AID 1508627);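 note: 0% = thapsigargin alone and -100% = DMSO vehicle control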
How it was run: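 Secreted GLuc lacking the SERCaMP modification is measured in SH-SY5Y cells exposed to compound for 19 h and then to thapsigargin (100 nM, 4 h) to deplete ER calcium; hits retested at 11 concentrations, up to 76.6 uM.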

[31] = Cell Viability qHTS for small molecule stabilizers of the endoplasmic reticulum resident proteome (AID 1508629); conditions: cell viability counter-screen, 100 nM thapsigargin for final 4 h

C=CCSSCC=C
5.28%: max response ([4]; measured here: cell count channel max response)
inactive: Potency [1] | Potency [2] | outcome [3] | activity change, negative = inhibition ([4]; at 57.5 µM (top of the series)) 11.8% | Potency [5] | Potency [6] | Potency [7] | Potency [8] | Potency [9]
18.2%: max response ([4]; measured here: lipid channel max response)

C[N+](C)([O-])CCNc1ccc(NCC[N+](C)(C)[O-])c2c1C(=O)c1c(O)ccc(O)c1C2=O
41.1%: parasite growth, % of control (lower = inhibition) [11]
active: Potency [13] 19.2 µM | Potency [16] 10.8 µM
60.6%: growth, % of control [12]
-13.5%: activity change, negative = inhibition [15]
inactive: Potency [6] | Potency [7] | Potency [8] | Potency [9] | Potency [14]
49%: parasite growth, % of DMSO control [10]

CC1=C[C@@H]2c3cccc4[nH]cc(c34)C[C@H]2N(C)C1
inactive: outcome [17] | outcome [19] | Potency [20] > 46 µM | Potency [21] > 46 µM | outcome [22] | Potency [23] | Potency [24] | Potency [26] | Potency [6] | Potency [7] | Potency [8] | Potency [9] | Potency [27]
active: Potency [18] 3.16 µM | Potency [25] 2 µM

CCCOc1ccc2[nH]cc(C3=CCNCC3)c2n1
inactive: Potency [20] > 46 µM | Potency [21] > 46 µM | outcome [22] | Potency [1] | Potency [5] | Potency [29] | Potency [6] | Potency [7] | Potency [8] | Potency [9] | Potency [30] | max response [31] 2.34%
active: Potency [18] 0.126 µM | Potency [28] 2.51 µM
